Experimental data from ChEMBL document CHEMBL3988442, “University of Dundee, Small-Polar-MMV Screening Library” (2021).
For some of these results: Entries with a potency or affinity are not part of this list.

Experiments:
Parameters in all cases: scale not given: direction of the effect not stated beside the values
[1] = target: Protein translocase subunit SecA (Escherichia coli (strain K12)) (UniProt P10408); experiment: Assay to Identify E. coli SecA ATPase Inhibitors; format: functional; details: 30 µM
[2] = target: T1, Ubiquitin-activating enzyme e1, putative (Leishmania donovani (strain BPK282A1)) (UniProt E9BSI1); experiment: Leishmania donovani Ubiquitin Activating Enzyme (LdE1); format: functional; details: 30 µM
T1 sequence (whole entry): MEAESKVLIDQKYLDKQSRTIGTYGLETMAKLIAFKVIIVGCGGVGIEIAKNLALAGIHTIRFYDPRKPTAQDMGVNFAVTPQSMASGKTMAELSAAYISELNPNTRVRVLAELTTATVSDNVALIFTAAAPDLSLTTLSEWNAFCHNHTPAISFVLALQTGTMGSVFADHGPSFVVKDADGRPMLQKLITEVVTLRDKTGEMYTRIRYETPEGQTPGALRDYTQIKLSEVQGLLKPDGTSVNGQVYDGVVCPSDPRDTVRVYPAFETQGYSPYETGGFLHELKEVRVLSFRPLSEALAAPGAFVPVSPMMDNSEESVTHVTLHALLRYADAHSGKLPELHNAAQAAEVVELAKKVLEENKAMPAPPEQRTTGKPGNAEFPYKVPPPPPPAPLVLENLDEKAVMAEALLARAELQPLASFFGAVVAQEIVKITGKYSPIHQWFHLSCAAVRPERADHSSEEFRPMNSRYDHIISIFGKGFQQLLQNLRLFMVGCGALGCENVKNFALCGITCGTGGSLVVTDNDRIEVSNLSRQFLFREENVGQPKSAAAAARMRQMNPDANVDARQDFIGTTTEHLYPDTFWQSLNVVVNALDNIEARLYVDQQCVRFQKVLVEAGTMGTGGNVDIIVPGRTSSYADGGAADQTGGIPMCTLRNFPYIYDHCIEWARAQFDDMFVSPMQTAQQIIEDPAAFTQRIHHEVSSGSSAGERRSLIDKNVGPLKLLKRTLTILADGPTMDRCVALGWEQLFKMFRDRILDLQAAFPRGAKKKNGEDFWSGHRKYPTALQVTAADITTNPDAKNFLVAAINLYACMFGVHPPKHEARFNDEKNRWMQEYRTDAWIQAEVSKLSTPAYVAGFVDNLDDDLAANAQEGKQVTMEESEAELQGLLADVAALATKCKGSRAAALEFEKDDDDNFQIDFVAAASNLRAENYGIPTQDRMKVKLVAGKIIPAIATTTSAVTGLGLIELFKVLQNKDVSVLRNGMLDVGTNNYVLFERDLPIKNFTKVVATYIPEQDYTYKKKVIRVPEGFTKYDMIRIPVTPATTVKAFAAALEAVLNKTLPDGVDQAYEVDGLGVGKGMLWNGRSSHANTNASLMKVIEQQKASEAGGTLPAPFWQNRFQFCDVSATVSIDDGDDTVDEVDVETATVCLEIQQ

[3] = target: AMP-activated protein kinase, AMPK (Homo sapiens) (UniProt P54646+O43741+P54619+Q9UGJ0+Q9Y478+Q13131+Q9UGI9); experiment: AMP-dependent Kinase enzyme assay. An in vitro enzyme assay that detects ADP turnover that is directly proportional to AMPK activity. This uses naive AMPK that is activated during the assay with MK-8722; format: functional; details: 30 µM
[4] = target: Sialic acid-binding Ig-like lectin 9 (Homo sapiens) (UniProt Q9Y336); experiment: Hs-Siglec9 ALPHAscreen SOP 20170721; details: 10 µM
Trypanosoma cruzi = experiment: Trypanosoma cruzi phosphomannomutase and mannose-1-phosphate guanylyltransferase assay; format: functional; details: 10 µM
[5] = target: T2, Arginase-2, mitochondrial (Homo sapiens) (UniProt P78540); experiment: in vitro enzyme assay to detect the production of urea directly proportional to the activity of Arginase II; format: functional; details: 33.3 µM; note: in the data most compounds retested in dose-response had high values
T2 sequence (whole entry): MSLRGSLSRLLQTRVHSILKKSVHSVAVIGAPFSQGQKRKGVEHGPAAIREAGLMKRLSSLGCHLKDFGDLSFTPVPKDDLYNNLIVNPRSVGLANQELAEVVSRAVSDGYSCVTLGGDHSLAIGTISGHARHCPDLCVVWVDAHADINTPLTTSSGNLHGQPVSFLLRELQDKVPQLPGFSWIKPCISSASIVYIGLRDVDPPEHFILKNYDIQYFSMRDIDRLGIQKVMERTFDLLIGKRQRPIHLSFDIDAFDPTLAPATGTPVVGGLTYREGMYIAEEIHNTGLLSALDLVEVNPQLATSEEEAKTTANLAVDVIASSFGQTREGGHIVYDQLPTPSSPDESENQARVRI

[6] = target: T3, Proteasome subunit beta (Trypanosoma cruzi) (UniProt O96673); experiment: Trypanosoma cruzi proteasome chymotrypsin-like activity (TcProtChymo) assay.; note: in the data most compounds retested in dose-response had high values; format: functional; details: 9.37 µM
T3 sequence (whole entry): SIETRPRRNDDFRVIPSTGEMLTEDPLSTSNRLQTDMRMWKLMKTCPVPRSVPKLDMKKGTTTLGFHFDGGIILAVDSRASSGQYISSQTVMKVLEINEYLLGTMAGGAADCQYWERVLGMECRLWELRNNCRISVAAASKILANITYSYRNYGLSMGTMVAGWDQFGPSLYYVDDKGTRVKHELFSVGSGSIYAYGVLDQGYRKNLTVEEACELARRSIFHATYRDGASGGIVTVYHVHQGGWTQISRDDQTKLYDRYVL

Homo sapiens = species: Homo sapiens; experiment: To identify inhibition of the IFN signalling (Jak-Stat) pathway via expression of an eGFP reporter gene under the control of an IFN-stimulated response element (ISRE) containing MxA promoter.; format: functional; details: 30 µM
[7] = target: T4, Tyrosyl-tRNA synthetase, putative (Trypanosoma cruzi (strain CL Brener)) (UniProt Q4DSP6); experiment: Trypanosoma cruzi tyrosyl tRNA synthetase (TcYRS) _High Tyrosine SOP; format: functional; details: 30 µM; note: in the data most compounds retested in dose-response had high values
T4 sequence (whole entry): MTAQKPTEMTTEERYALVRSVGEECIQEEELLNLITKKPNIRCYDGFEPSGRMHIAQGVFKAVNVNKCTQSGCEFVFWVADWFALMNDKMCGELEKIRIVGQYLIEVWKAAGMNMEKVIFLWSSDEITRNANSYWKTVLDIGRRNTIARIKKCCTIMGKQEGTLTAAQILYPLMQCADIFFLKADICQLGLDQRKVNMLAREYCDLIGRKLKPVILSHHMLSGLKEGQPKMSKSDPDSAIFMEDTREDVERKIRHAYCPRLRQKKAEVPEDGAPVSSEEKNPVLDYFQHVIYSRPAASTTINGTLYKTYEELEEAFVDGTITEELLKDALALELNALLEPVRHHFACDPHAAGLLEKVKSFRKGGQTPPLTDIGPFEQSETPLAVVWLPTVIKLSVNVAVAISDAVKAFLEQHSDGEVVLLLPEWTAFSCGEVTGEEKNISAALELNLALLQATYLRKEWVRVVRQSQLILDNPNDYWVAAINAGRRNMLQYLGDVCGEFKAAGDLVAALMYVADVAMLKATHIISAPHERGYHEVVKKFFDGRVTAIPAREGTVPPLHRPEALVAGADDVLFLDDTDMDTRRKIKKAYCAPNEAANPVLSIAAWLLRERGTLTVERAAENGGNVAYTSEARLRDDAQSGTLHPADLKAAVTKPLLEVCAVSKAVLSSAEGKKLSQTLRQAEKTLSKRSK

[8] = target: T4, Tyrosyl-tRNA synthetase, putative (Trypanosoma cruzi (strain CL Brener)); experiment: Trypanosoma cruzi tyrosyl tRNA synthetase (TcYRS) SOP; format: functional; details: 30 µM
[9] = target: Chromo domain-containing protein 1 (Saccharomyces cerevisiae (strain ATCC 204508 / S288c) (Baker's yeast)) (UniProt P32657); experiment: ScCHD-1 Enzyme Inhibition Assay; format: functional; details: 30 µM; note: in the data most compounds retested in dose-response had high values
Sequence of Chromo domain-containing protein 1 (Saccharomyces cerevisiae (strain ATCC 204508 / S288c) (Baker's yeast)) (P32657 whole entry, the tested form may be a part): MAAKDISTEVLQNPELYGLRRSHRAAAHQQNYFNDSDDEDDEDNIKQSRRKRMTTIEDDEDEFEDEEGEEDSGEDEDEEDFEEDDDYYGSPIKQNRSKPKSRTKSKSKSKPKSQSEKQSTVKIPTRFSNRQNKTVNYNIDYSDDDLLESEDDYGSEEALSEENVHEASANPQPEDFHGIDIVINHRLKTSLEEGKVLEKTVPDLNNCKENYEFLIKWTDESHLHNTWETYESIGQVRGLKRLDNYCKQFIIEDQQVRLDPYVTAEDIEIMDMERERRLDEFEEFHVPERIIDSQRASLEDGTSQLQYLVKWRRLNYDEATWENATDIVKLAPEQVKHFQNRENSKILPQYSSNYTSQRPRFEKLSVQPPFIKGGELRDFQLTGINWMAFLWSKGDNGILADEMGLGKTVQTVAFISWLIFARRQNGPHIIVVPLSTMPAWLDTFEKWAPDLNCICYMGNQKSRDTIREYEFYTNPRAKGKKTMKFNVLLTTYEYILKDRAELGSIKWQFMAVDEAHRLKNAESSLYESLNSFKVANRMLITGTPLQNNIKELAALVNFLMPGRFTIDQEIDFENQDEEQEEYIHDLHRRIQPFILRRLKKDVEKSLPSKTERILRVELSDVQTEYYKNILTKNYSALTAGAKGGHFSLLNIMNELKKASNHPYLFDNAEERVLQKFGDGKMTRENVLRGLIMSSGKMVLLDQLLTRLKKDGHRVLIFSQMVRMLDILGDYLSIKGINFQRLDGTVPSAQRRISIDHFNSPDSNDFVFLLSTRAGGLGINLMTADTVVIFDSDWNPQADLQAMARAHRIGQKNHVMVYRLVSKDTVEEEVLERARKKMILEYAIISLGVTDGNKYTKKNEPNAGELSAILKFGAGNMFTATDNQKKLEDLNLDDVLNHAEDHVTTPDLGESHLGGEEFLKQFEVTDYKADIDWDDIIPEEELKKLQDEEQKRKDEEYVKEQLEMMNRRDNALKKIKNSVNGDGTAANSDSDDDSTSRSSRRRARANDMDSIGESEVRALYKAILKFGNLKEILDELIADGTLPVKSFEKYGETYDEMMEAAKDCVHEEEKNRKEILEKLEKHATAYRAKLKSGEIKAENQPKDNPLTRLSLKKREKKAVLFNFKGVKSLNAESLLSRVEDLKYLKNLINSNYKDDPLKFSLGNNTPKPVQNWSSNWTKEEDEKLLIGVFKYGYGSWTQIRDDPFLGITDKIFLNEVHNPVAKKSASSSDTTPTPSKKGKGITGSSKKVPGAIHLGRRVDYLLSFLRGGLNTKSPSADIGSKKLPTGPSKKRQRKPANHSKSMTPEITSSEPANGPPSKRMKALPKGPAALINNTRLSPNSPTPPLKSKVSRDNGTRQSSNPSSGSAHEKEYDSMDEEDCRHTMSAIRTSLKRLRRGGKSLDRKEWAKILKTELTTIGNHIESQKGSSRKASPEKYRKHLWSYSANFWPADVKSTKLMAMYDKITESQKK

Sequence of Sialic acid-binding Ig-like lectin 9 (Homo sapiens) (Q9Y336 whole entry): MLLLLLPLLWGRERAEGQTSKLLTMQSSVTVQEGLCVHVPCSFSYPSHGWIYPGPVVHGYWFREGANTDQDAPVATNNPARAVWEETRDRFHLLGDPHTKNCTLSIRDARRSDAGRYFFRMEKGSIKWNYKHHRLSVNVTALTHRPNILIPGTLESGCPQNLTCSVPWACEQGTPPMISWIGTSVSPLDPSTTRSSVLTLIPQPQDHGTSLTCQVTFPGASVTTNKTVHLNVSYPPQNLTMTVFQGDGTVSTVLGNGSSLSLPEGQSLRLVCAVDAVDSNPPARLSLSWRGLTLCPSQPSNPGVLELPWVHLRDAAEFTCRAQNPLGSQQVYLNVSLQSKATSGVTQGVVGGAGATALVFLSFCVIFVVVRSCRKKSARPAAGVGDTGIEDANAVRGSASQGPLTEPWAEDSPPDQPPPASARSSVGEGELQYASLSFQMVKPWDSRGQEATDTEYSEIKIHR
Sequence of Protein translocase subunit SecA (Escherichia coli (strain K12)) (P10408 whole entry): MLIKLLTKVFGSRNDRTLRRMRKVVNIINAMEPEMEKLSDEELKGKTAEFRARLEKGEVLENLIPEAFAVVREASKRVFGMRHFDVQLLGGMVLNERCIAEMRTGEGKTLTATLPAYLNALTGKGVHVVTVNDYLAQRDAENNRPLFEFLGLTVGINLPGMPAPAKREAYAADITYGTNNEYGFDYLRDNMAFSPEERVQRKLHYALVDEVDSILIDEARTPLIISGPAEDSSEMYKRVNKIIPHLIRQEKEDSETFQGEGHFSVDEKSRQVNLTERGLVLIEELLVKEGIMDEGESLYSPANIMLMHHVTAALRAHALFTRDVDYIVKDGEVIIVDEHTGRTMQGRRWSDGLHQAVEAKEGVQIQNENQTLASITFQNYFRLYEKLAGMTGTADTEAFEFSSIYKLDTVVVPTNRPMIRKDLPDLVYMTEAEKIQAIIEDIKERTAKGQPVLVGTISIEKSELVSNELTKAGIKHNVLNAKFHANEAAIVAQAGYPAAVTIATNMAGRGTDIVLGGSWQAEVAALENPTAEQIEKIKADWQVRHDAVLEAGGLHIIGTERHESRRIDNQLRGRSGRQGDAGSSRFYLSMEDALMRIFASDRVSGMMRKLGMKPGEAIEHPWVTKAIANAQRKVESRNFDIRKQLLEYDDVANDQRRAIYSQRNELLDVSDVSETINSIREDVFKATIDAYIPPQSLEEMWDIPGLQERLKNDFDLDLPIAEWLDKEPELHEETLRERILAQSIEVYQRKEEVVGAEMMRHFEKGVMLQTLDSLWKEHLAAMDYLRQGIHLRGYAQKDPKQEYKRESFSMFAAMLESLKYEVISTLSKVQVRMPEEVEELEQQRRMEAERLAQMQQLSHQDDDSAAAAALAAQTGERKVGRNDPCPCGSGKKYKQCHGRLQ

Row | SMILES | Percent Effect [1] [%] | Percent Effect [2] [%] | Percent Effect [3] [%] | Percent Effect [4] [%] | Percent Effect (Trypanosoma cruzi) [%] | Percent Effect [5] [%] | Percent Effect [6] [%] | Percent Effect (Homo sapiens) [%] | Percent Effect [7] [%] | Percent Effect [8] [%] | Percent Effect [9] [%]
1 | O=C(c1cc(=O)[nH]c(=O)[nH]1)N1CCCCC1c1ccc(F)cc1 (stereo not given) | 1.51 | 4.17 | 0.748 | -6.89 | -3.21 | 3.97 | 16.8 | -0.138 | 5.26 | 2.56 | -2.94
2 | O=C(N1CCOCC1)[C@@]12CCO[C@@H]1CCN(CCN1CCCCC1)C2 | -0.594 | 14.7 | -0.279 | -2.46 | 1.18 | -4.05 | 20.9 | -2.62 | -6.35 | 15.4 | -11.6
3 | CNS(=O)(=O)c1cccc(CNC(=O)c2c(C)oc(C)c2C)c1 | -3.91 | 19 | 6.49 | -6.49 | 3.79 | -1.07 | 18.4 | 7.61 | 2.08 | 15.2 | 53.2
4 | CCOc1cccc(C(C)NCc2ccc(OC)c(OC)c2OC)c1 (stereo not given) | -3 | 16 | -4.66 | 15.5 | 8.08 | 4.69 | 11.2 | 43.6 | 7.1 | 21 | -6.92
5 | Cc1cc(C)n(CC(=O)NC(Cc2ccsc2)c2ccccn2)c(=O)n1 (stereo not given) | -10.3 | 12.2 | -6.03 | 12.5 | 8.5 | -4.87 | 9.2 | -8.13 | 5.38 | 11.7 | -22.9
6 | Cc1cc(CN2CCOCS2(=O)=O)ccc1F | 2.12 | 5.41 | -2.01 | 3.16 | -5.21 | 4.29 | 16.4 | 9.21 | 4.76 | 4.88 | -2.56
7 | CNS(=O)(=O)c1cccc(CNc2ccc(C(F)(F)F)nn2)c1 | -5.02 | 8.11 | -4.31 | -0.144 | -3.87 | 30.9 | -1.62 | 19.2 | 4.43 | 6.17 | -1.87
8 | Cc1nc(C)n(CC2CCCN2Cc2nc(-c3cccs3)no2)n1 (stereo not given) | -2.92 | -7.89 | 1.44 | 6.54 | -0.188 | 2.3 | 6.85 | 17.8 | 5.39 | 12.2 | 1.98
9 | O=C(NCCN1CCCc2ccccc21)c1scnc1Cl | -4.96 | 2.63 | 0.379 | -2.42 | 2.52 | -0.719 | 2.96 | -9.38 | 7.39 | 1.24 | 3.5
10 | Cc1cc2n(n1)CC(CNCc1ccnc(-n3ccnc3C)c1)CN2 (stereo not given) | -2.38 | 26.3 | -14.2 | -7.03 | 7.52 | -4.98 | 22.9 | 4.37 | 3.43 | 17.1 | -13.8
11 | O=C(NCC1CCOC1)c1csc(-c2ccco2)n1 (stereo not given) | -2.71 | 13 | -3.93 | -0.826 | 5.24 | -1.07 | 13.8 | 13.5 | 7.77 | 21.9 | -8.51
12 | O=c1c2sccc2nc2n1CCN(Cc1cccs1)CC2 | -2.34 | 12.2 | 10.7 | 1.3 | -0.395 | -1.16 | 10.9 | 12.6 | 0 | 11.7 | -12
13 | O=C(CCC1CCCC1)NCCn1nc(C2CCNC2)c2cccnc21 (stereo not given) | -0.0662 | 0 | 8.6 | 2.58 | 4.53 | -0.699 | 3.26 | -34.5 | 3.19 | 6.41 | -1.12
14 | Clc1ccccc1CN1CCc2nc(C3CCCCN3)ncc2C1 (stereo not given) | -3.32 | -8 | 4.19 | 5.09 | 8.46 | -1.17 | 5.55 | -13.2 | 5.32 | 3.85 | -2.09
15 | O=C1NCCCCC1Sc1nnc(-c2cccnc2)n1C1CC1 (stereo not given) | -2.96 | 2.74 | 5.81 | 0.732 | -2.55 | 0 | 9.23 | -4.55 | 7.53 | 12.5 | -6.68
16 | CN(CCN1CCOCC1)C(=O)CCCc1ccccc1 | -3.72 | 0 | 3.21 | 3.74 | 4.38 | -3.55 | 13.9 | -19 | 5.32 | 5.2 | 0.287
17 | CC(=O)Nc1nc(C(=O)N2CCCC2Cn2cc(C)cn2)cs1 (stereo not given) | -5.22 | 10.4 | 1.53 | 17.1 | -6.76 | 1.47 | 14.5 | 26.6 | 2.86 | 9.41 | -19.2
18 | CCc1nnc2n1CCN(C(=O)C(C)COCc1ccccc1)C2 (stereo not given) | -1.9 | 10.5 | 0.611 | -4.15 | 7.94 | -1.44 | 6.68 | -1.54 | 3.45 | 16.1 | -2.72
19 | CC1CCCN(C(=O)c2csc(S(N)(=O)=O)c2)CC1 (stereo not given) | -6.52 | 2.7 | 1.27 | -1.52 | -6.75 | 0.248 | -0.944 | -3.67 | 4.3 | 6.17 | -0.416
20 | O=S1(=O)COCCN1Cc1cccc(Cl)c1 | -1.74 | 5.41 | -2.78 | 6.98 | 7.92 | -1.91 | 13.4 | 17.7 | 8.99 | 12.2 | -2.28
